Assay results taken from PubChem BioAssay AID1671202 (University of Kansas High Throughput Screening Laboratory, 2021).
Several values for one entry are separate records, joined by “and”; a condition that tells them apart may be missing. Identical values can stand only once. The whole screen tested about 190,000 compounds, of which about 6,900 (3.6%) were called active. Cut-off read from the data, not from the text of the source: active = inhibition above about 50%; inactive = the rest. This excerpt belongs to a sample that is enriched for actives.

The compounds below were run against Huntingtin (Homo sapiens) (UniProt P42858) (assay: mutant huntingtin-calmodulin interaction inhibitors – biochemical, AlphaScreen, primary screen (AID 1671202;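 note: 0% = both proteins with DMSO and 100% = one protein alone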)). Details: AlphaScreen His-mHTT/GST-CaM binding, luminescence; at 15 µM, active compounds read high.
Chain of Huntingtin (Homo sapiens) (P42858 whole entry, looked up, stated change not applied): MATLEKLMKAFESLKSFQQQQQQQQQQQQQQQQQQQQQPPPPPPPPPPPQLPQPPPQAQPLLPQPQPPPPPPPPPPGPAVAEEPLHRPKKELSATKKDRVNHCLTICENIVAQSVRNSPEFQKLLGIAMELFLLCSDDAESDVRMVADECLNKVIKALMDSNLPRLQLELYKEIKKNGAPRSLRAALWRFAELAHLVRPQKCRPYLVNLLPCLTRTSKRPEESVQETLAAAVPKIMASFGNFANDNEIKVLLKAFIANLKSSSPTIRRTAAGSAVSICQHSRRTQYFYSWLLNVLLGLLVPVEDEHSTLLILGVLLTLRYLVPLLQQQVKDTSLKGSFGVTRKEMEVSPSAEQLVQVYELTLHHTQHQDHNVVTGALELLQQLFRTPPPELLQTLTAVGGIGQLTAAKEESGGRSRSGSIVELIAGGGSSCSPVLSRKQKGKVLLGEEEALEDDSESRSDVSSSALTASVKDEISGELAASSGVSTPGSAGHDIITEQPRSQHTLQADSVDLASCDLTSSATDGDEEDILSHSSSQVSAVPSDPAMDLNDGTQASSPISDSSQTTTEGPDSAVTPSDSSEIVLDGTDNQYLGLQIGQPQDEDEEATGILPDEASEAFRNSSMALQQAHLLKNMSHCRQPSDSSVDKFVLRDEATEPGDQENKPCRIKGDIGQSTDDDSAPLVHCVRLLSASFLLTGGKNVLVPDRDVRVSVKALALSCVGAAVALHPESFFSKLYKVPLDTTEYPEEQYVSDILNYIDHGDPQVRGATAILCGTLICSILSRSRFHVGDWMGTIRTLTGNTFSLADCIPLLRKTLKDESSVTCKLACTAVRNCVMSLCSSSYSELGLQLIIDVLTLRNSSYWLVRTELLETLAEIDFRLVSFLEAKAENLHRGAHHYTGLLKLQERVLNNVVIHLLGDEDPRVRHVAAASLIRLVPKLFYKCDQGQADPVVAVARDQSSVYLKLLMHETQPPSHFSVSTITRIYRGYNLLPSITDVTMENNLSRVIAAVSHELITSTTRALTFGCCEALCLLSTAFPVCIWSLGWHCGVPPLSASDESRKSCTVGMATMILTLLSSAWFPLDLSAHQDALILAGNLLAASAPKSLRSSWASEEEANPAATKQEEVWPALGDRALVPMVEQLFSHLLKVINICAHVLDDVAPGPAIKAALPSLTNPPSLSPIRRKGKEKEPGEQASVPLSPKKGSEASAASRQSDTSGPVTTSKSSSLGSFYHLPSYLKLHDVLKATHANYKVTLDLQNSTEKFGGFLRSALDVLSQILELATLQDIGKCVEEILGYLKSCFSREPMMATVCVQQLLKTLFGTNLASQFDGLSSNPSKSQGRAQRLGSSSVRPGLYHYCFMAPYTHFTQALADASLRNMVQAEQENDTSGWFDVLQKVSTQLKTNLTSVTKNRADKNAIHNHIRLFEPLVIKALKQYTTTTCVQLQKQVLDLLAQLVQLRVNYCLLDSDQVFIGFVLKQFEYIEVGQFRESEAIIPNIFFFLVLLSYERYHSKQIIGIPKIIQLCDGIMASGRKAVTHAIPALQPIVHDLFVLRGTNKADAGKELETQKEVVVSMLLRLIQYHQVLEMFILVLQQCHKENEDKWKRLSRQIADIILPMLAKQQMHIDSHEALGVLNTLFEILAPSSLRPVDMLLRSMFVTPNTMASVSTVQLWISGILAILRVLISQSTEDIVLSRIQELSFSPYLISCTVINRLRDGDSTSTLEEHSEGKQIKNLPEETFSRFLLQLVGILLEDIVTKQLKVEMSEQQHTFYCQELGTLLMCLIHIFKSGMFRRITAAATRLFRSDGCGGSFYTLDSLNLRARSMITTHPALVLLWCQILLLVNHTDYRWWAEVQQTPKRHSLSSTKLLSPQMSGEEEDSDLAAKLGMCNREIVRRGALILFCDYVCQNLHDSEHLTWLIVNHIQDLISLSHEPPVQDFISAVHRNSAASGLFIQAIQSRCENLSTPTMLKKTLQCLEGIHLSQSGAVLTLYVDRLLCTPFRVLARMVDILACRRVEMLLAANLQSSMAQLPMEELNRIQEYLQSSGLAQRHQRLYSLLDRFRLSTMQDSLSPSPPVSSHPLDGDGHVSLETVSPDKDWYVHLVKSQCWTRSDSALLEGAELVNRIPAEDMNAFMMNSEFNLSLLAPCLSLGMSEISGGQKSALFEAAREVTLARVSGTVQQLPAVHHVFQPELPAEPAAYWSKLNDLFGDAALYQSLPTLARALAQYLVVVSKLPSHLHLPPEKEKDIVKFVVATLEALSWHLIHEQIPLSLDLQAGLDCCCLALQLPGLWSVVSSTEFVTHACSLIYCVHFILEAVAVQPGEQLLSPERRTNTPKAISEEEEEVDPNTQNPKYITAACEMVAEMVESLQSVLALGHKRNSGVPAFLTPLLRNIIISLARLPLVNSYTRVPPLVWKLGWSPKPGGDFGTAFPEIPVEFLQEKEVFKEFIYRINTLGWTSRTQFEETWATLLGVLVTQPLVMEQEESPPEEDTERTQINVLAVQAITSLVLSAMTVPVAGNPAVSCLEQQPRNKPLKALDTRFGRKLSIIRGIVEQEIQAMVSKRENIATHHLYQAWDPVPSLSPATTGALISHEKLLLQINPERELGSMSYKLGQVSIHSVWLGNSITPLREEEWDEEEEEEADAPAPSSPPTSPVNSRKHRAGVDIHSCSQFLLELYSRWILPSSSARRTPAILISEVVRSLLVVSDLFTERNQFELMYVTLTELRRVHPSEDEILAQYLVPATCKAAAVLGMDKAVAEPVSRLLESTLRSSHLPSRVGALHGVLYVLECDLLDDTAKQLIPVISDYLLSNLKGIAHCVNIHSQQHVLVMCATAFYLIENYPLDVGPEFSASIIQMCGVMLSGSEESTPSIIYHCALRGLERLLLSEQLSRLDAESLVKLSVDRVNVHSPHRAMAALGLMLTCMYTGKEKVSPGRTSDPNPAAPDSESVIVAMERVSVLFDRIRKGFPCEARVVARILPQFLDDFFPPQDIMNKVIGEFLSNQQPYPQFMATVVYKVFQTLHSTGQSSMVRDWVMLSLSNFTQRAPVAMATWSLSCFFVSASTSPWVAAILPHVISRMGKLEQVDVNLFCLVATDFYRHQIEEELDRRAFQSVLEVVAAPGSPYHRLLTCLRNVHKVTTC

| Compound | inhibition |
| --- | --- |
| C[C@H]1CCC(=O)N([C@H](CSc2ccccc2)Cc2ccccc2)CC1 | -8.3% (inactive) |
| Cc1ccc(C(C)C)cc1OCCN1CCCC1 | -3.2% (inactive) |
| COc1ccc(OC)c(C=C2Oc3c(ccc(O)c3CN3CCCCC3C)C2=O)c1 (configuration not stated) | -1.3% (inactive) |
| CCN(CC)c1ccc(Nc2nc(-c3sc(C)nc3C)cs2)cc1 | 96.7% (active) |
| CC(CC(=O)N1CCN(c2nc3ccccc3n(C)c2=O)CC1)c1ccccc1 (configuration not stated) | 3.2% (inactive) |
| CN(C)c1ccc(C2Nc3ccccc3NC3=C2C(=O)CC(c2ccc(Cl)cc2)C3)cc1 (configuration not stated) | 63% (active) |
| Clc1ccccc1C1CC(c2ccccc2)n2ncnc2N1 (configuration not stated) | 3.6% (inactive) |
| N#C/C(=C\c1ccccc1F)c1nc(-c2cccc([N+](=O)[O-])c2)cs1 | 5.7% (inactive) |
| Cc1ccc2c(c1)C(c1ccc(F)cc1)N(C(=O)c1ccc(C)c(C)c1)CC(=O)N2 (configuration not stated) | 69% (active) |
| CCCNc1cc(N2CCCC(CCC(=O)Nc3cccc(C)c3C)C2)ncn1 (configuration not stated) | -0.7% (inactive) |
| COc1ccc(NC(=O)N2CCC(Cc3ccccc3)CC2)cc1 | -3.2% (inactive) |
| CCn1cc2c3c(cccc31)CN(C(=O)Nc1ccc(C)cc1C)CC2 | 26.9% (inactive) |
| CCCn1c(=O)c2sc(N3CCCC3)nc2n(CC(=O)Nc2cc(F)cc(F)c2)c1=O | -10.6% (inactive) |
| COc1ccc(NC(=O)N2CCCC2c2nc(-c3ccc(F)cc3F)no2)cc1F (configuration not stated) | 5.86% (inactive) |
| COc1ccc(C2CC(=O)C3=C(C2)Nc2ccccc2NC3c2cc(F)ccc2F)cc1 (configuration not stated) | 23% (inactive) |
| Cc1ccc(F)cc1NS(=O)(=O)c1cccc2cccnc12 | 2% (inactive) |
| Cc1ccccc1CNC(=O)CCC1CCCN(C(=O)Nc2ccccc2F)C1 (configuration not stated) | -0.96% (inactive) |
| O=C(C1c2ccccc2Oc2ccccc21)N1CCN(c2ccc([N+](=O)[O-])cc2)CC1 | -2.2% (inactive) |
| O=C(NCc1ccc(Cl)cc1)c1ccc2ncnc(N3CCOCC3)c2c1 | -1.3% (inactive) |
| COc1ccc(CCNC(=O)COc2ccccc2Br)cc1OC | 1.8% (inactive) and -8.4% (inactive) |
| COc1ccc(SC[C@H](Cc2ccccc2)N2CCN(CCc3ccccc3)CCC2=O)cc1 | 92.2% (active) |
| CCCNC(=O)C1CCN(Cc2cn(C)c3ccc(Cl)cc23)CC1 | -7.24% (inactive) |
| COc1ccc(/C=C2\N=C(c3ccc(Cl)c([N+](=O)[O-])c3)OC2=O)cc1OC | 7% (inactive) |

| Compound | inhibition |
| --- | --- |
| O=C(c1cn2cc(-c3ccc(F)c(Cl)c3)ccc2n1)N1CCOCC1 | 16.9% (inactive) |
| COc1ccccc1-c1nc(C2CCN(C(=O)c3ccc(Cl)cc3)CC2)no1 | 38.7% (inactive) |
| Cc1ccc(CN2CCCn3nc(C(=O)NCc4ccccc4Cl)cc3C2=O)cc1 | -2.01% (inactive) |
| COc1ccc2c(c1)C1=NN(C(C)=O)C(c3cccc([N+](=O)[O-])c3)C1CC2 (configuration not stated) | 3% (inactive) |
| O=C1C2C(C(=O)N1c1ccccc1[N+](=O)[O-])C1C=CC2C12CC2 (configuration not stated) | 3% (inactive) |
| COc1cc(/C=C2/C(=O)N(c3ccc(Cl)c(Cl)c3)N=C2C)cc(Br)c1O | 75% (active) |
| CN1CCN(Cc2c(O)ccc3c2OC(=Cc2cc4cc(Br)ccc4o2)C3=O)CC1 | 61.5% (active) |
| O=C(NCc1ccco1)Nc1c[nH]c2ccccc12 | 3% (inactive) |
| CCCCOc1ccc(C(=O)Nc2nnc(-c3ccncc3)o2)cc1 | 40.2% (inactive) |
| COc1ccc(C2=N/C(=C\c3ccc(Cl)cc3)C(=O)O2)cc1OC | -4% (inactive) |
| Cc1nnc2ccc(NC(=O)NCc3ccc(F)cc3)cn12 | -6.1% (inactive) |
| Cc1cc2c(N3CCCC(C(=O)Nc4cccc(F)c4)C3)nccc2s1 (configuration not stated) | -8.41% (inactive) |
| O=C(C1CC1)N1N=C(c2ccc(Br)cc2)CC1(O)C(F)(F)F (configuration not stated) | -4% (inactive) |
| N#Cc1ccc(CSc2ncccn2)cc1 | -1.95% (inactive) |
| CC(=O)N1CCc2cc(Br)cc(S(=O)(=O)NCCc3ccccc3)c21 | 20% (inactive) |
| COc1ccc(C2=NN(C(=O)CN3CCN(C)CC3)C(c3ccccc3C)C2)cc1 (configuration not stated) | 42% (inactive) |
| N#Cc1cccc(CN2CCC(=O)N([C@H](CO)c3ccccc3)CC2)c1 | 0.1% (inactive) |
| O=C(Nc1cccc(NC(=O)c2ccccc2Cl)c1)c1ccccc1Cl | 1% (inactive) |
| COc1ccc(/C=C2\N=C(c3cccc(Br)c3)OC2=O)cc1 | -5% (inactive) |
| CCOc1ccc(CNC(=O)C2CCCN(c3ccc(N4CCOCC4)nn3)C2)cc1 (configuration not stated) | -1.05% (inactive) |
| O=[N+]([O-])c1ccc(SCCO)c2ncccc12 | 6% (inactive) |
| CCOc1cccc(CN2CCc3nc(Nc4ccc(OC)cc4)ncc3C2)c1 | -0.89% (inactive) |
| Cc1ccc(C)c(N2CCN(C(=O)c3cc4ccncc4n3C)CC2)c1 | 48.1% (inactive) |

| Compound | inhibition |
| --- | --- |
| CSCCC(NS(=O)(=O)c1cccs1)C(=O)O (configuration not stated) | -3.2% (inactive) |
| CN1CCC2(CC1)N=C(c1ccc3c(c1)OCO3)CC(c1cc(Cl)ccc1O)N2 (configuration not stated) | 16% (inactive) |
| CC(=O)N1CCc2cc(N3CC(C(=O)Nc4cccc(F)c4)CC3=O)ccc21 (configuration not stated) | 90.3% (active) |
| O=C1C2C3C=CC(C4CC34)C2C(=O)N1CC1CCCO1 (configuration not stated) | 0.3% (inactive) |
| COc1cccc(Nc2ncc3c(n2)CCN(Cc2ccc(F)c(F)c2)C3)c1 | 33.9% (inactive) |
| COc1cccc(C=C2Oc3c(ccc(O)c3CN3CCN(C)CC3)C2=O)c1 | 18.1% (inactive) |
| CCc1ccccc1NC(=O)NCCNc1cc(-n2nc(C)cc2C)nc(C)n1 | -5.7% (inactive) |
| CC(=O)Nc1ccc(S(=O)(=O)N2CCN(c3ccc(-c4ccccn4)nn3)CC2)cc1 | 74.1% (active) |
| O=C(c1ccccc1)N1CCCC(c2ccnc(Nc3ccccc3)n2)C1 (configuration not stated) | 43.6% (inactive) |
| CCOc1ccccc1C(=O)Nc1nn(C)c2c1C(c1cccs1)CC(=O)N2 (configuration not stated) | 100% (active) |
| COc1ccccc1C1(CCNCc2ccc3c(c2)OCO3)CCOC(C)(C)C1 (configuration not stated) | 3.46% (inactive) |
| COc1ccc(C)cc1NC(=O)N1CCC2(CC1)Nc1cc(F)ccc1-n1cccc12 | 54% (active) |
| O=C(CSc1ccc(C(F)(F)F)cc1[N+](=O)[O-])Nc1ccccc1Cl | 8% (inactive) |
| COCCNC(=O)c1ccc2c(c1)ncn2-c1ccc(C)c(Cl)c1 | 24% (inactive) |
| O=C1CC(O)(C(F)(F)F)Oc2ccc(Cl)cc21 (configuration not stated) | 0% (inactive) |
| CC(=O)Nc1cccnc1-c1ccc(C(=O)NCc2ccccc2)cc1 | -2.7% (inactive) |
| CCCN1CCn2cc(C(=O)N3CCN(c4cccc(OC)c4)CC3)nc2C1 | 4.51% (inactive) |
| COc1cc(CNc2ccc(F)cc2)ccc1OCc1ccccc1 | 55.7% (active) |
| Cc1cc(C2CCCN2C(=O)c2ccn(C)n2)no1 (configuration not stated) | -4.24% (inactive) |
| Cn1cc(C2=CCN(S(=O)(=O)c3cccc(Cl)c3)CC2)c2cccnc21 | 0.52% (inactive) |
| COc1cccc(C=C2Oc3c(ccc(O)c3CN(C)Cc3ccccc3)C2=O)c1OC | 93.1% (active) |
| CC(C)NC(=O)c1ccccc1NC(=O)c1ccc([N+](=O)[O-])cc1 | -2.9% (inactive) |
| CC1=C(C#N)C(=O)NC(=O)/C1=C\c1ccc(-c2cccc(Cl)c2)o1 | 37% (inactive) |

| Compound | inhibition |
| --- | --- |
| O=[N+]([O-])c1cccc(C=Nc2ccc3nc(-c4cccc(F)c4)oc3c2)c1O | 1% (inactive) |
| O=C1/C(=C/c2cccs2)CC2CC1C/C(=C\c1cccs1)C2=O | 31% (inactive) |
| O=C1/C(=C/c2ccc([N+](=O)[O-])cc2)C=C(c2ccccc2)N1c1cccc([N+](=O)[O-])c1 | 28% (inactive) |
| Cc1nc(N=C(N)N)nc2c(C)cccc12 | 25.3% (inactive) |
| COc1ccccc1Nc1cc(C)nc2ccc(Cl)cc12 | 0% (inactive) |
| Cc1ccc(NC(=O)CC2COc3ccccc3NC2=O)cc1C (configuration not stated) | -3.7% (inactive) |
| Cc1cc2c(N3CCC(C(=O)Nc4cccc(F)c4)CC3)nccc2s1 | 45.2% (inactive) |
| COc1ccc(CCNC(=O)N2CC(c3nc(-c4ccccn4)no3)C2)cc1 | -18.5% (inactive) |
| CCn1c(N2CCCC(C(=O)NCc3cccc(C)c3)C2)cc(=O)n(C)c1=O (configuration not stated) | 7.32% (inactive) |
| CC(=O)N(C)CC(=O)N1N=C(c2ccccc2Cl)CC1c1ccccc1Cl (configuration not stated) | 56.2% (active) |
| CCOC(=O)CCNC(=O)N1CCn2cccc2C1c1ccc(Cl)cc1 (configuration not stated) | 82.4% (active) |
| O=C1OC(c2cccc(Br)c2)=N/C1=C\c1ccc(I)cc1 | 5% (inactive) |
| Fc1ccc(CSc2nnnn2-c2ccc3c(c2)OCO3)cc1 | -29% (inactive) |
| Cc1c(O)ccc(-c2[nH]ncc2Oc2ccccc2)c1O | 54.4% (active) and 53% (active) |
| CC1(C)CC(=O)C2=C(C1)c1c(ccc3ncccc13)NC2c1ccc(O)cc1 (configuration not stated) | 2% (inactive) |
| CN(C)c1ccc(C(=O)N2CCCC(c3ccnc(Nc4cccc(F)c4)n3)C2)cc1 (configuration not stated) | 80.1% (active) |
| Cc1ccc(C2=CC(c3ccc(C)cc3)n3nc(CCCO)nc3N2)cc1 (configuration not stated) | 24% (inactive) |
| CN1CCN(C(=O)c2cc3c(=O)n(C)ccc3n2C)CC1 | -9.9% (inactive) |
| CN(CCc1ccccn1)C(=O)C1CCCN(c2cnn(C)c(=O)c2)C1 (configuration not stated) | -0.11% (inactive) |
| N#Cc1ccc(C(=O)N2CCCC(c3ccnc(Nc4cccc(F)c4)n3)C2)cc1 (configuration not stated) | 6.41% (inactive) |
| CN(C)c1ccc(CNCC23CC4CC(C2)CC(c2ccccc2)(C4)C3)cc1 | 100% (active) |
| CC(C)n1c(C2CCN(C(=O)C3(c4ccccc4)CC3)C2)nc2ccncc21 (configuration not stated) | 1.58% (inactive) |
| O=C(NCc1ccncc1)C1CC(=O)N(Cc2ccccc2F)C1 (configuration not stated) | 3.4% (inactive) |
